Experimental data: PubChem BioAssay (EPA / NIEHS)
Records with an inconclusive call do not appear. The source made the active and inactive calls. Rule for the calls: active = hit-call score of the fitted dose curve at least 0.9, where 1 is the maximum; inconclusive = response in the unintended direction; inactive = score below 0.9.

Experiments:
[1] = molecular target: Cellular tumor antigen p53 (Homo sapiens) (UniProt P04637); assay: TOX21_p53_BLA_p2_ratio: Tox21 HCT-116 p53 Agonism Beta-lactamase Assay, Ratio, Phase 2 (AID 2283592)
How it was run: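 Read-out is the blue/green (460/530 nm, 405 nm excitation) ratio after 2 h CCF4-AM loading, fitted as gain versus DMSO. Compounds, pinned at 217-fold dilution from DMSO stocks, stayed 16 h on HCT-116 beta-lactamase reporter cells seeded 5 h earlier.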

[2] = TOX21_p53_BLA_p3_viability: Viability Assessment in the Tox21 HCT-116 p53 Agonism Beta-lactamase Assay, Phase 3 (AID 2283593);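 note: cells exposed to compound for 16 h before reading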
How it was run: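 HCT-116 cells (4000/well) rested 5 h at 37C, then got DMSO compounds by pin tool (217-fold dilution) for 16 h at 37C, 5% CO2. After the bla read, CellTiter-Glo was added and luminescence read at 30 min, room temperature.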

[3] = molecular target: Cellular tumor antigen p53 (Homo sapiens) (UniProt P04637); assay: TOX21_p53_BLA_p3_ratio: Tox21 HCT-116 p53 Agonism Beta-lactamase Assay, Ratio, Phase 3 (AID 2283596)
How it was run: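 Cells were seeded at 4000/well, rested 5 h at 37C, then dosed with DMSO compound solutions (217-fold dilution) for 16 h. CCF4-AM substrate was loaded for 2 h at room temperature, and the 460/530 nm emission ratio was fitted for gain of signal versus DMSO.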

[4] = TOX21_p53_BLA_p4_viability: Viability Assessment in the Tox21 HCT-116 p53 Agonism Beta-lactamase Assay, Phase 4 (AID 2283597);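 note: hits lower the luminescence signal meaning cytotoxicity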
How it was run: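 Cytotoxicity as reduced cellular ATP (CellTiter-Glo luminescence, 30 min room temperature), measured in the same wells following the CCF4 FRET p53 reading. Human HCT-116 cells received compounds in DMSO (217-fold dilution) for 16 h.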

[5] = molecular target: Cellular tumor antigen p53 (Homo sapiens) (UniProt P04637); assay: TOX21_p53_BLA_p5_ratio: Tox21 HCT-116 p53 Agonism Beta-lactamase Assay, Ratio, Phase 5 (AID 2283599)
How it was run: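 HCT-116 cells carrying a p53-inducible beta-lactamase reporter were seeded at 4000 cells/well and dosed after 5 h with compound in DMSO (217-fold dilution). After 16 h at 37C, CCF4-AM substrate was added for 2 h, and the 460/530 nm emission ratio was scored as gain-of-signal versus DMSO.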

[6] = molecular target: Cellular tumor antigen p53 (Homo sapiens) (UniProt P04637); assay: TOX21_p53_BLA_p4_ratio: Tox21 HCT-116 p53 Agonism Beta-lactamase Assay, Ratio, Phase 4 (AID 2283601)
How it was run: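 HCT116 cells carrying an inducible beta-lactamase reporter were plated at 4000 cells/well, rested 5 h, then exposed to compounds in DMSO (217-fold dilution) for 16 h at 37C. CCF4-AM substrate was loaded 2 h at room temperature; 460/530 nm emission ratio scored gain-of-signal versus DMSO.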

[7] = TOX21_p53_BLA_p5_viability: Viability Assessment in the Tox21 HCT-116 p53 Agonism Beta-lactamase Assay, Phase 5 (AID 2283600)
How it was run: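 Viability came from CellTiter-Glo ATP luminescence, read after 30 min at room temperature. Before this, HCT-116 p53-bla cells (4000/well) had 16 hours of compound exposure at 37C, with DMSO stocks diluted 217-fold on transfer.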

Measured: outcome

Chain of Cellular tumor antigen p53 (Homo sapiens) (P04637 whole entry, looked up): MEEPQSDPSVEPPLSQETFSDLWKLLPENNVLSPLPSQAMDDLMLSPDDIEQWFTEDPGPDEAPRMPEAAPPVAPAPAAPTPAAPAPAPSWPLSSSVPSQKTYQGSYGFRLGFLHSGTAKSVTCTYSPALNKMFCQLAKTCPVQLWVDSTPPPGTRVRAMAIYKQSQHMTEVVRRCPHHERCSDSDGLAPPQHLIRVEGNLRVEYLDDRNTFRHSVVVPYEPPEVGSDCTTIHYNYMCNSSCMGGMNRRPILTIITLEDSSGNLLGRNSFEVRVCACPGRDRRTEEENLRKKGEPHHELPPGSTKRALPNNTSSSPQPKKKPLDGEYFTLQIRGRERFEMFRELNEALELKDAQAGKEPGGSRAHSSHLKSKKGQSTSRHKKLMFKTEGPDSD

CN1C[C@@H]2C[C@H]1CN2c1cc2c(cc1F)c(=O)c(C(=O)O)cn2C1CC1
not listed: [7]
inactive: all other assays above

O=C(NCCO[N+](=O)[O-])c1cccnc1
not listed: [5]
inactive: all other assays above

CC(=O)NC(Cc1ccccc1)C(=O)O (stereo not drawn)
not listed: [5]
inactive: all other assays above
